This is a sample that favours compounds with a hit; in the whole collection about 0.84% have one here.
PPARg SRC1 recr: promotes SRC-1 coactivator recruitment by human PPARgamma; P37231; PPARgamma-SRC-1 coactivator recruitment biochemical assay; AID 631; 200,000 tested, 0.41% active; activation, % at 8 µM; in the data active means activation above about 19%
PPARg SRC-3 ag: agonists of human PPARgamma SRC-3 coactivator recruitment; biochemical PPARgamma/SRC-3 coactivator recruitment assay; activation, % at 8 µM; 200,000 tested, 0.26% active; AID 731; in the data active means activation above about 23%
PPARg SRC2 recr: PPARgamma-driven SRC-2 recruitment agonism | P37231 | PPARgamma LBD-SRC-2 recruitment, biochemical | activation, % at 8 µM | 200,000 tested, 0.34% active
SRC1 TRFRET art: flags TR-FRET format artefacts in PPARgamma SRC-1 recruitment agonist screen; TR-FRET detection artefact counter-screen, emission ratio; stronger effect = higher value; AID 1051; TR-FRET ratio at 8 µM; 99,000 tested, 0.34% active; in the data active means TR-FRET ratio above about 2300
SRC2 TRFRET art: counter-screen for PPARgamma SRC-2 recruitment agonists: TR-FRET artefact; 200,000 tested, 0.4% active; TR-FRET ratio at 8 µM; stronger effect = higher value; in the data active means TR-FRET ratio above about 2000
SRC3 TRFRET art: flags TR-FRET format artefacts in PPARgamma SRC-3 recruitment agonist screen | TR-FRET artefact counter-screen, PPARgamma/SRC-3 format; stronger effect = higher value | TR-FRET ratio at 8 µM | 99,000 tested, 0.39% active | AID 1048; in the data active means TR-FRET ratio above about 2000
PPARg SRC2 conf: human PPARgamma SRC-2 recruitment agonism, confirmation; 790 tested, 52% active; biochemical SRC-2 recruitment by PPARgamma; activation, % at 8 µM; shares compounds with PPARg SRC-3 ag; AID 1297
PPARg SRC1 conf: confirmation of agonists of SRC-1 recruitment by human PPARgamma; 790 tested, 43% active; PPARgamma–SRC-1 coactivator recruitment biochemical assay; shares compounds with PPARg SRC-3 ag; activation, % at 8 µM; in the data active means activation above about 20%
PPARg SRC3 ag: confirmation of agonists of SRC-3 recruitment by human PPARgamma | shares compounds with PPARg SRC-3 ag | biochemical PPARgamma-SRC-3 coactivator recruitment, agonist mode | activation, % at 8 µM | 790 tested, 29% active; in the data active means activation above about 24%
Each line names hits and unclear results; the compound was inactive in the other large screens (follow-up assays come after a bar, where shown). Unless noted, no stated cut-off is given here; in the data, active means activation above about 22%; inactive means the rest.

COP(=O)(OC)C(O)C(Cl)(Cl)Cl (stereo not drawn)	none
COc1ccc(C(=O)C23CN4CN(CN(C4)C2)C3)cc1	none
Cc1c2ccncc2c(C)c2c1[nH]c1ccccc12	PPARg SRC1 recr 27
COc1cc2c(cc1OC)CC[N+](C)=C2	none
Cn1c(=O)cc(SCC(=O)N2CCC3(CC2)OCCO3)c2ccccc21	PPARg SRC1 recr 44, PPARg SRC-3 ag 60, PPARg SRC2 recr 39, SRC2 TRFRET art 2418 (no result: SRC1 TRFRET art, SRC3 TRFRET art) | PPARg SRC2 conf 33 | PPARg SRC1 conf 20 | PPARg SRC3 ag inactive
CCOc1cccc(N2C(=O)CC(=O)NC2=O)c1	none (no result: SRC1 TRFRET art, SRC3 TRFRET art)
C=CCn1c(O)c(C=Nc2ccc(N(CC)CC)cc2)c(=O)[nH]c1=O	PPARg SRC-3 ag 26 (no result: SRC1 TRFRET art, SRC3 TRFRET art) | PPARg SRC2 conf inactive | PPARg SRC1 conf inactive | PPARg SRC3 ag inactive
c1ccc2c(c1)[nH]c1cnccc12	none
c1cncc(CNC2CCCC2)c1	PPARg SRC1 recr 40, SRC1 TRFRET art 3393
CCOC(=O)c1c(/N=C/C2C(=O)NC(=S)NC2=O)sc2c1CCC2	none
OC(c1ccc(F)cc1)C(c1ccccc1)N1CCOCC1 (stereo not drawn)	none (no result: SRC1 TRFRET art, SRC3 TRFRET art)
Cc1ccccc1-n1c(O)c(C=Nc2ccc(N(C)C)cc2)c(=O)[nH]c1=O	PPARg SRC-3 ag 26, PPARg SRC2 recr 23, SRC2 TRFRET art 2050 (no result: SRC1 TRFRET art, SRC3 TRFRET art) | PPARg SRC2 conf inactive | PPARg SRC1 conf inactive | PPARg SRC3 ag inactive
O=C1Nc2ccccc2/C1=C/c1cnc[nH]1	PPARg SRC-3 ag 33 (no result: SRC1 TRFRET art, SRC3 TRFRET art)
Cc1cccc(N=Cc2c(O)n(-c3ccccc3C)c(=O)[nH]c2=O)c1	none (no result: SRC1 TRFRET art, SRC3 TRFRET art)
COc1ccc(C(=O)C(C)(C)NO)cc1	PPARg SRC-3 ag 27 (no result: SRC1 TRFRET art, SRC3 TRFRET art)
Cc1cccc(NP(=O)(Oc2ccccc2F)Oc2ccccc2F)c1C	SRC1 TRFRET art 2320

Compound activity as filed in PubChem.
